# Data from ChEMBL document CHEMBL1961873, “Compounds: GSK PKIS; Assays: Nanosyn kinase panel” (2012).
# Several values for one entry are separate records, joined by “and”; a condition that tells them apart may be missing. Equal entries are not always repeated.
# Experiments:
# [1] = system: Epidermal growth factor receptor (Homo sapiens), P00533 [T790M]; conditions: at 1 µM
# [2] = system: Epidermal growth factor receptor (Homo sapiens), P00533 [L858R,T790M]; conditions: at 0.1 µM
# [3] = system: Epidermal growth factor receptor (Homo sapiens), P00533 [L858R,T790M]; conditions: at 1 µM
# [4] = molecular target: Ephrin type-A receptor 2 (Homo sapiens) (UniProt P29317); conditions: at 0.1 µM
# [5] = molecular target: Ephrin type-A receptor 2 (Homo sapiens) (UniProt P29317); conditions: at 1 µM
# [6] = molecular target: T1, Ephrin type-A receptor 3 (Homo sapiens) (UniProt P29320); conditions: at 0.1 µM
# T1 sequence (whole entry): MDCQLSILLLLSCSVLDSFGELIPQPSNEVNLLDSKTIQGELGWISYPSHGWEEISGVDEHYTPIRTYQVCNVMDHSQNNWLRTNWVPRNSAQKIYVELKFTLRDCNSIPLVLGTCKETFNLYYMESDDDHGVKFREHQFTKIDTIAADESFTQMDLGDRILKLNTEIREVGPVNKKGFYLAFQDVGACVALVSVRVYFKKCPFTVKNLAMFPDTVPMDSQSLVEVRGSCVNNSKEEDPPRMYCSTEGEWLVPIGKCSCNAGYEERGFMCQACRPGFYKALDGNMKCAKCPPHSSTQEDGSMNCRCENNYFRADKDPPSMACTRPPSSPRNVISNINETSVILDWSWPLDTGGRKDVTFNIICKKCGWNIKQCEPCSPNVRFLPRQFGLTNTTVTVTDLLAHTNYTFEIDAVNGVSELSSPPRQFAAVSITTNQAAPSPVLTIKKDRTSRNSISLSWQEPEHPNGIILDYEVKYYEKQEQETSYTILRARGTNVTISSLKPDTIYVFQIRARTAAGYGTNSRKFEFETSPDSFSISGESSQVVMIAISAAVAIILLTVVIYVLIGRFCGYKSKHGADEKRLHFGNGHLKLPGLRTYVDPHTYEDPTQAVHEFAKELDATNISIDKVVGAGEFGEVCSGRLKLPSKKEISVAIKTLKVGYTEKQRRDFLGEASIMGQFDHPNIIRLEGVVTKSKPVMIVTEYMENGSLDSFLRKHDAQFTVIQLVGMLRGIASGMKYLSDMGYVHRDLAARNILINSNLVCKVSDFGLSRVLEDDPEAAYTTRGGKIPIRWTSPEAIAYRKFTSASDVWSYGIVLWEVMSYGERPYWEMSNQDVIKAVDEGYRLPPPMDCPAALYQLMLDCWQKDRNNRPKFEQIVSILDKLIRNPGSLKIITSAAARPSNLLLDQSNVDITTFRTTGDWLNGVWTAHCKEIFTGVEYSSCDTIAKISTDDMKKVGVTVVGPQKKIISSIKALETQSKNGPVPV
# [7] = molecular target: T1, Ephrin type-A receptor 3 (Homo sapiens); conditions: at 1 µM
# [8] = molecular target: Ephrin type-A receptor 4 (Homo sapiens) (UniProt P54764); conditions: at 0.1 µM
# [9] = molecular target: Ephrin type-A receptor 4 (Homo sapiens) (UniProt P54764); conditions: at 1 µM
# [10] = molecular target: T2, Ephrin type-B receptor 2 (Homo sapiens) (UniProt P29323); conditions: at 0.1 µM
# T2 sequence (whole entry): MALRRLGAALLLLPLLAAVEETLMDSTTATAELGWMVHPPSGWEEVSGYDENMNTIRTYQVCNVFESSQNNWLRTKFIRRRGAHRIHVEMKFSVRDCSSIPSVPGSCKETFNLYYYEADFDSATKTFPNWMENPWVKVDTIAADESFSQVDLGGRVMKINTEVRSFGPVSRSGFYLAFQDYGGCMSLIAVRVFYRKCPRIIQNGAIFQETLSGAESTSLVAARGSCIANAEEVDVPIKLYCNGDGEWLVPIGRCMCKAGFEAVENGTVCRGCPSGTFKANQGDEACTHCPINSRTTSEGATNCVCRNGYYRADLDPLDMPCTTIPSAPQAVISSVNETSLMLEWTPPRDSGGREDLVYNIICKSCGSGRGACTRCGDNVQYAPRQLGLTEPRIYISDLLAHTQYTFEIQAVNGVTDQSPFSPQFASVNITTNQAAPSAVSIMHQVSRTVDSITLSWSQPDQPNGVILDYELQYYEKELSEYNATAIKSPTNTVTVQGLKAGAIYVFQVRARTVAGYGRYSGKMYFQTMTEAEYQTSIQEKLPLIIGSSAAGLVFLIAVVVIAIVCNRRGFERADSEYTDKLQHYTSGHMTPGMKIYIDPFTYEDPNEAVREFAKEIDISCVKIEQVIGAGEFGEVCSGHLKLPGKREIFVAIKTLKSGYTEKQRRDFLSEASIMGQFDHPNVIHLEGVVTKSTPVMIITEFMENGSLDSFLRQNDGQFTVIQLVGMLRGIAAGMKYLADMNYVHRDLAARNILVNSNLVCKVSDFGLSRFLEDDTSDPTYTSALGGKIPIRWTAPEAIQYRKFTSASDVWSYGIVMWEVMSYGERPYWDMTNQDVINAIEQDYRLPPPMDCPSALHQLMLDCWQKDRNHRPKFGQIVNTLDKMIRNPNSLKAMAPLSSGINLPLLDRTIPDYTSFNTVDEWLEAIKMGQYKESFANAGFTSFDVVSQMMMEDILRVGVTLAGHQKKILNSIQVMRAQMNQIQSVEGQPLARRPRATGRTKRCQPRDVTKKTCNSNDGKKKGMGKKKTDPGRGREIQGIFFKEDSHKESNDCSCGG
# [11] = molecular target: T2, Ephrin type-B receptor 2 (Homo sapiens); conditions: at 1 µM
# [12] = molecular target: T3, Ephrin type-B receptor 3 (Homo sapiens) (UniProt P54753); conditions: at 0.1 µM
# T3 sequence (whole entry): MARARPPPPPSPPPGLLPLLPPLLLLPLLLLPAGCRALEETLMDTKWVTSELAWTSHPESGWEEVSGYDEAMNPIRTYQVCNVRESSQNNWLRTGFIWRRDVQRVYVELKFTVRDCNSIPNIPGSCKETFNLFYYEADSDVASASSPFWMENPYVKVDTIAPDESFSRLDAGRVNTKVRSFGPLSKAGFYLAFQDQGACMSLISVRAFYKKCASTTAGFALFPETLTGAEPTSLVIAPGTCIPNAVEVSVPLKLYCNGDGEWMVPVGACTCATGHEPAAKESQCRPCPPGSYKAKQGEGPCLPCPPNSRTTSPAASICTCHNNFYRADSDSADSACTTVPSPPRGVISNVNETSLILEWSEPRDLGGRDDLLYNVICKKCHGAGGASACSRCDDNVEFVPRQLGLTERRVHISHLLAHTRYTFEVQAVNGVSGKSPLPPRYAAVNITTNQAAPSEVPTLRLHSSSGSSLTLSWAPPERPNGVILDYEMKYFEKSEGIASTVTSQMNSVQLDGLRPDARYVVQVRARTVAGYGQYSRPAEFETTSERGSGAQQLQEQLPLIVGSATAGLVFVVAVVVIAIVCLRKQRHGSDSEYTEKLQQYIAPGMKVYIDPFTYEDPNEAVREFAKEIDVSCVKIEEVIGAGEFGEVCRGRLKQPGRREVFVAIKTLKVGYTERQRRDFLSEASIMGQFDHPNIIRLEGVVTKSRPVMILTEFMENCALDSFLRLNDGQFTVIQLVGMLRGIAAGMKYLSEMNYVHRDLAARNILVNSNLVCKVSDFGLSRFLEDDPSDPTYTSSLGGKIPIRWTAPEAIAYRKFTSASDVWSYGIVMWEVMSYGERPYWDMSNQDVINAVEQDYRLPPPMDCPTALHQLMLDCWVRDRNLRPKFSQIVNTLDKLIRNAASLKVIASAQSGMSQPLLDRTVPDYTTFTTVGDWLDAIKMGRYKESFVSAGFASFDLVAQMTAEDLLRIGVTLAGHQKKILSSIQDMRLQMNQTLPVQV
# [13] = molecular target: T3, Ephrin type-B receptor 3 (Homo sapiens); conditions: at 1 µM
# [14] = molecular target: T4, Ephrin type-B receptor 4 (Homo sapiens) (UniProt P54760); conditions: at 0.1 µM
# T4 sequence (whole entry): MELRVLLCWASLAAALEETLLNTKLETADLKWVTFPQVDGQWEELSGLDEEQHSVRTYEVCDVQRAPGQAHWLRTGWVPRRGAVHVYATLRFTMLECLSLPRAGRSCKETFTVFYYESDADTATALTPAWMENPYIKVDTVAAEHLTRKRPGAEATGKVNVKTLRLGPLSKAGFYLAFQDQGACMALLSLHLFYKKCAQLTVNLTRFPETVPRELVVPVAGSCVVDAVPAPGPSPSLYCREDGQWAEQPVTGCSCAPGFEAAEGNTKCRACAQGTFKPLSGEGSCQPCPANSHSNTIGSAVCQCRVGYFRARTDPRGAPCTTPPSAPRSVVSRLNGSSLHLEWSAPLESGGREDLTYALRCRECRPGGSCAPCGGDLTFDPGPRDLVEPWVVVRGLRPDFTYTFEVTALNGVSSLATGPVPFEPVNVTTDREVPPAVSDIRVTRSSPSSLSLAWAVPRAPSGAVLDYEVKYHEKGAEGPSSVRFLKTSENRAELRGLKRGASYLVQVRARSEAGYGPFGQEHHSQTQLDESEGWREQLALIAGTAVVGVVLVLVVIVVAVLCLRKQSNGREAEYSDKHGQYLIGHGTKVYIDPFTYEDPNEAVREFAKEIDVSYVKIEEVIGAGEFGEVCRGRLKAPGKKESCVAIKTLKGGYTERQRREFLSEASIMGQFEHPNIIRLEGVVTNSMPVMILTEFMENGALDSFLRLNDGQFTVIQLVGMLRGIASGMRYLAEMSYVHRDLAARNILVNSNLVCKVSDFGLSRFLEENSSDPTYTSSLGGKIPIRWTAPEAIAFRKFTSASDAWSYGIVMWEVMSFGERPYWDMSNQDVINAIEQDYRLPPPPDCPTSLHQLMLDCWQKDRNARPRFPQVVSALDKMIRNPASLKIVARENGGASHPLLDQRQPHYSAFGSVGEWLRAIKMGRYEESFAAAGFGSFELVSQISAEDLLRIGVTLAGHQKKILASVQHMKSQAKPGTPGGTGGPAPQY
# [15] = molecular target: T4, Ephrin type-B receptor 4 (Homo sapiens); conditions: at 1 µM
# [16] = molecular target: Receptor tyrosine-protein kinase erbB-2 (Homo sapiens) (UniProt P04626); conditions: at 0.1 µM
# [17] = molecular target: Receptor tyrosine-protein kinase erbB-2 (Homo sapiens) (UniProt P04626); conditions: at 1 µM
# [18] = molecular target: Receptor tyrosine-protein kinase erbB-4 (Homo sapiens) (UniProt Q15303); conditions: at 0.1 µM
# [19] = molecular target: Receptor tyrosine-protein kinase erbB-4 (Homo sapiens) (UniProt Q15303); conditions: at 1 µM
# [20] = molecular target: Tyrosine-protein kinase Fer (Homo sapiens) (UniProt P16591); conditions: at 0.1 µM;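 note: reported figures are averaged percent inhibition of FER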
# Tyrosine-protein kinase Fer (Homo sapiens), sequence (P16591 whole entry, looked up): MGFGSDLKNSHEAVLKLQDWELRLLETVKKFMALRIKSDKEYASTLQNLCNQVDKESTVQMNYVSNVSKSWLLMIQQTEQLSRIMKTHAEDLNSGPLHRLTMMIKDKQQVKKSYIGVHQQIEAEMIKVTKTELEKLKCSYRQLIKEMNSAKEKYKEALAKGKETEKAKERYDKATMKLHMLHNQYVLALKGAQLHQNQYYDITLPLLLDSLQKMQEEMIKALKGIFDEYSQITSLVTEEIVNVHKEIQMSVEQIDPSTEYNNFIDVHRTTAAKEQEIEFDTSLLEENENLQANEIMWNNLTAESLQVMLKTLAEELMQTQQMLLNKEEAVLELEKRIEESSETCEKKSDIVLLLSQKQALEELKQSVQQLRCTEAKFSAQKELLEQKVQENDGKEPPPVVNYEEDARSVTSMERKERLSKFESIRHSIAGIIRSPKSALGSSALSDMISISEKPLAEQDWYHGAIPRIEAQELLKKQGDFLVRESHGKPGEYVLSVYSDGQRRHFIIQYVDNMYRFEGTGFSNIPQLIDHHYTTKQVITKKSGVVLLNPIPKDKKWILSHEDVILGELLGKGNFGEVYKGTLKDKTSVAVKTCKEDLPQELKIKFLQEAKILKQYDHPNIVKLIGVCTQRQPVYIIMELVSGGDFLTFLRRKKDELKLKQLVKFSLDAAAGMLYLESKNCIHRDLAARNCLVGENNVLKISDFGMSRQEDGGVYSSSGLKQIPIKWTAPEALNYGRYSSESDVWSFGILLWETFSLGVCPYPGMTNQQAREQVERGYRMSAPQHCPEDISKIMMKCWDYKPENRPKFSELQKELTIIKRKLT
# Receptor tyrosine-protein kinase erbB-4 (Homo sapiens), sequence (Q15303 whole entry): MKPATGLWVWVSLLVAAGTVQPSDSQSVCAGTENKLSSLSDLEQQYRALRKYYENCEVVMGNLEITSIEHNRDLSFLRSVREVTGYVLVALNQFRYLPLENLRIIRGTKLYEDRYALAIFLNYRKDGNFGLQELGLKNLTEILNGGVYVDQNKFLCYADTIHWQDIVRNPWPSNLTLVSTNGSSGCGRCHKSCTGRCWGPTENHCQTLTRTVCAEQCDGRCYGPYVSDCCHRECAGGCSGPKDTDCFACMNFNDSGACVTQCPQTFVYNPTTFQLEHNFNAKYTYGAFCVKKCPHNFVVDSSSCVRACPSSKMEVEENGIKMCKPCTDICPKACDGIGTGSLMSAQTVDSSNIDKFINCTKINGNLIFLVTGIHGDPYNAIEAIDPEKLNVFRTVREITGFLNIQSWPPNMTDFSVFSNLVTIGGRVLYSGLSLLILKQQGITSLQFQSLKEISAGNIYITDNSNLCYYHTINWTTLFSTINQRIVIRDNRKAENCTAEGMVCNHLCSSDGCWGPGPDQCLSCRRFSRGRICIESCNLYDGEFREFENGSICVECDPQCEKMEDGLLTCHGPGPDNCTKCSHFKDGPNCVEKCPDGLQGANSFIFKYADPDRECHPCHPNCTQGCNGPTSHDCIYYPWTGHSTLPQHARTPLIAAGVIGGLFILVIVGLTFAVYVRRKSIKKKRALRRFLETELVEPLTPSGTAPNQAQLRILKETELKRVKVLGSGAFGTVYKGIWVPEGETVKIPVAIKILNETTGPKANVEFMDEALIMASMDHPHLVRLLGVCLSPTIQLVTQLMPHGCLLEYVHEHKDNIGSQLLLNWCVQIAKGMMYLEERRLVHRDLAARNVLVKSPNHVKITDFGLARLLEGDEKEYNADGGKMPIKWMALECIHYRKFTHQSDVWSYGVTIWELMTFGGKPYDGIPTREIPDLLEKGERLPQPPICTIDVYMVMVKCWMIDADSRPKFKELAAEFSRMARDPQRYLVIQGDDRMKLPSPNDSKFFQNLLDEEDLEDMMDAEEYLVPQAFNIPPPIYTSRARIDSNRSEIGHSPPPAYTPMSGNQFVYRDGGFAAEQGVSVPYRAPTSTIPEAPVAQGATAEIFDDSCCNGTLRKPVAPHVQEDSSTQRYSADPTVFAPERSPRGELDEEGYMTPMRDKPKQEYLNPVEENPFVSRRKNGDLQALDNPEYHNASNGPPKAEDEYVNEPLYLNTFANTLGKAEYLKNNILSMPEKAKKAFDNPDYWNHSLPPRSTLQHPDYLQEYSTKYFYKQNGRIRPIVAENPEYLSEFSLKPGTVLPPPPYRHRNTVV
# Ephrin type-A receptor 2 (Homo sapiens), sequence (P29317 whole entry): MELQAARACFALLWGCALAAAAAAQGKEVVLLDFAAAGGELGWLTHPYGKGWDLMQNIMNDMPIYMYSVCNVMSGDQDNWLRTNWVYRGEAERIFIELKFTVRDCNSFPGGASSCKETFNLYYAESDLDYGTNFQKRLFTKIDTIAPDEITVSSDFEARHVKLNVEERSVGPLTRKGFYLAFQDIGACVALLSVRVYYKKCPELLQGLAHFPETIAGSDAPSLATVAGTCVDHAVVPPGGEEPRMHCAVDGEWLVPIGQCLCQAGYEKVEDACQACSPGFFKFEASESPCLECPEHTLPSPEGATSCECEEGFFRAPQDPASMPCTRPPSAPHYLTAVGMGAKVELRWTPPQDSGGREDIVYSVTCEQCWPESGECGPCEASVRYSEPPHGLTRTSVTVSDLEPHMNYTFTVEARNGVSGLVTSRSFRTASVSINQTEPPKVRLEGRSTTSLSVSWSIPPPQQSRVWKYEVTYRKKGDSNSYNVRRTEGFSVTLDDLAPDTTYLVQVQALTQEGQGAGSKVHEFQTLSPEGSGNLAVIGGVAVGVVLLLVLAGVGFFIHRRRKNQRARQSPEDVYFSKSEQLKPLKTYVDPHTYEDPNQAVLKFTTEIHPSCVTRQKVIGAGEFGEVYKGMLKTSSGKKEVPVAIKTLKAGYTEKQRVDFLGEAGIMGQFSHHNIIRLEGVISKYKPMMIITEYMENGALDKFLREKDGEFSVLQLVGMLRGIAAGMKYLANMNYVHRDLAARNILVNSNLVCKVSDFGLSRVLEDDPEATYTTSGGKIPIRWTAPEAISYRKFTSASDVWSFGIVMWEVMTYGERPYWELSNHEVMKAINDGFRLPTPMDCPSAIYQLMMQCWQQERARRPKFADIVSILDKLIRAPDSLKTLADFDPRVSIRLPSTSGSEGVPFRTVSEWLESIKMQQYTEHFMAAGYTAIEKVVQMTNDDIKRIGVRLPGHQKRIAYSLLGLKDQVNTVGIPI
# Receptor tyrosine-protein kinase erbB-2 (Homo sapiens), sequence (P04626 whole entry): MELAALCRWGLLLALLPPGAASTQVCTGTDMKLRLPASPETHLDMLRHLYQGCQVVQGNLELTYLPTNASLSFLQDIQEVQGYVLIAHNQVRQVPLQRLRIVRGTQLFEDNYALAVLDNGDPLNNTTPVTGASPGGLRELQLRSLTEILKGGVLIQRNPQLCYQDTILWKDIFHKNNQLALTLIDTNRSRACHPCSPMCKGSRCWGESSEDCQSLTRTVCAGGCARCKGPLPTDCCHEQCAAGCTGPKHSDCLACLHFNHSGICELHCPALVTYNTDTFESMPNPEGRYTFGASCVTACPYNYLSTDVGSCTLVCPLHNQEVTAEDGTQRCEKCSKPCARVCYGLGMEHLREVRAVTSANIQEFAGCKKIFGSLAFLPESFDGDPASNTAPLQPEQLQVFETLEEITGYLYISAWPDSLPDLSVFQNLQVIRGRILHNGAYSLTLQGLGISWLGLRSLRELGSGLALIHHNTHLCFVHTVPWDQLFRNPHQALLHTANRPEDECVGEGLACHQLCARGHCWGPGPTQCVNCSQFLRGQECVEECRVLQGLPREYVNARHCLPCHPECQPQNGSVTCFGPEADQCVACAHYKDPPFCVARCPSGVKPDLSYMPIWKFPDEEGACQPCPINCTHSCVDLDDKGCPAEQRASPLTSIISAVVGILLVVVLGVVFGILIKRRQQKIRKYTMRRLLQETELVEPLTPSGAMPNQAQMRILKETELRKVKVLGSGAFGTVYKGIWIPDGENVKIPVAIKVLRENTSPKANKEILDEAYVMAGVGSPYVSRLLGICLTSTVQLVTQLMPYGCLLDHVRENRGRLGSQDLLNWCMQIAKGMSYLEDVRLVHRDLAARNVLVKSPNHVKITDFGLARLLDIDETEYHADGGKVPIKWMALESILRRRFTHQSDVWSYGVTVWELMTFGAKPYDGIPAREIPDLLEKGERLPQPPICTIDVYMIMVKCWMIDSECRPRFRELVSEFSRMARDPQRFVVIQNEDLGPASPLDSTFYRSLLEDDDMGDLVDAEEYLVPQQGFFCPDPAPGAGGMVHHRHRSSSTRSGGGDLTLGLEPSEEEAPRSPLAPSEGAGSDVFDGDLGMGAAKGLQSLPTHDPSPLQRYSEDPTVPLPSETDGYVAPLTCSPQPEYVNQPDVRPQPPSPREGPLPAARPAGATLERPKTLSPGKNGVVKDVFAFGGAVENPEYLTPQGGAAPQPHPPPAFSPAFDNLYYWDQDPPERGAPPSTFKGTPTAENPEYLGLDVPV
Compound,inhibition [1],inhibition [2],inhibition [3],inhibition [4],inhibition [5],inhibition [6] [%],inhibition [7],inhibition [8] [%],inhibition [9],inhibition [10],inhibition [11],inhibition [12],inhibition [13],inhibition [14],inhibition [15],inhibition [16],inhibition [17],inhibition [18],inhibition [19],inhibition [20]
CCOc1ccc2c(-c3ccnc(Nc4cc(OC)cc(C(F)(F)F)c4)n3)cnn2n1,0.47%,0.87%,-2.16%,-2.58%,-0.79%,-0.82,1.98%,2.94,6.63%,3.54%,8.72%,2.9%,1.21%,2.17%,1.74%,2.32%,2.46%,4.82%,4.44%,2.36%
Fc1ccc(Nc2nccc(-c3c(-c4ccc(C(F)(F)F)cc4)nn4ncccc34)n2)cc1F,0.77%,-1.9%,0.06%,2.87%,0.53%,2.83,3.84%,5.7,1.99%,8.38%,6.54%,4.44%,1.93%,2.27%,1.26%,-0.32%,-1.28%,9.22%,10.4%,4.97%
FC(F)(F)CNc1nccc(-c2cnn3ncccc23)n1,0.02%,-1.87%,1.32%,0.5%,-1.3%,3.4,4.73%,5.82,7.58%,5.3%,4.55%,4.36%,3.96%,0.32%,1.93%,4.52%,3.89%,13.2%,14%,1.02%
COc1ccc(-c2nn3ncccc3c2-c2ccnc(Nc3ccc(F)c(F)c3)n2)cc1,6.23%,3.78%,8.64%,2.87%,-0.08%,3.49,6.3%,8.99,16.4%,7.75%,18.6%,4.77%,3.59%,1.49%,7.6%,4.95%,5.88%,27.1%,71.3%,4.09%
CS(=O)(=O)CCNCc1ccc(-c2ccc3ncnc(Nc4ccc(OCc5cccc(C(F)(F)F)c5)cc4)c3c2)o1,1.6%,0.98%,3.77%,0.34%,0.55%,2.95,2.34%,6.4,8.61%,7.05%,6.28%,3.02%,3.57%,0.6%,2.19%,4.88%,3.5%,7.3%,28.5%,-1.96%
Nc1ncnc2occ(-c3ccc(NC(=O)Nc4cc(C(F)(F)F)ccc4F)cc3)c12,-0.24% and 0.54%,0.74% and 1.93%,0.23% and -1.52%,22.4% and 1.32%,80.5% and 57%,–,43.8% and 25.2%,–,77.2% and 77.9%,55.4% and 55.7%,80.2% and 81.5%,26.4% and 1.64%,63.5% and 51.1%,30.6% and 20.3%,84.8% and 72.7%,0.55% and 1.68%,-4.37% and 6.37%,5.76% and -0.4%,4.08% and 3.51%,6.66% and 0.72%
CS(=O)(=O)Nc1ccc(-c2ccc3c(NC(=O)C4CC4)n[nH]c3c2)cc1,0.23%,0.3%,0.93%,2.88%,1.54%,5.15,4.1%,5.41,1.08%,9.15%,11.6%,4.92%,4.97%,2.13%,4.33%,-0.58%,-2.83%,-5.65%,9.99%,9.81%
